Only a selection was taken, and hits are over-represented in it overall.
Cruzain inh noDet: cruzain (T. cruzi) inhibition without detergent; purified cruzain, Z-FR-AMC fluorescence, no detergent; actives 2.3% (n = 200,000); Potency, µM, without a hit: max response, negative = inhibition, hits mostly inhibitors;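 also: plate controls were enzyme without inhibitor for no effect and buffer without enzyme for full effect; nearly all actives have a fitted effect of over 40% in size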
Target sequence (P25779 123-467 limits assumed): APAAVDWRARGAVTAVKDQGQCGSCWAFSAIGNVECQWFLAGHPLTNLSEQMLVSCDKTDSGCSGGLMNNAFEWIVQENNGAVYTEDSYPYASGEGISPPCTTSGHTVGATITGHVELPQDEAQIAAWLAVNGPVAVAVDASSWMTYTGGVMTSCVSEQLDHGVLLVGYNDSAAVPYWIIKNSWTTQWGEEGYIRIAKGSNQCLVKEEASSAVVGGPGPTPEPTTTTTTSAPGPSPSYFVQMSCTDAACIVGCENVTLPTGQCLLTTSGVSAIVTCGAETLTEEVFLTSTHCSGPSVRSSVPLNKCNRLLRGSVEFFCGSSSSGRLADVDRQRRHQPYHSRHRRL
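Detergent-free condition (0.00005% Triton X-100) in acetate buffer pH 5.5 with DTT. 1.5 nM enzyme and compound were pre-mixed 15 min, then 2 uM Z-FR-AMC substrate added; reaction progress from fluorescence change between first and third reads (60 s).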
Cruzain inh Det: cruzain (T. cruzi) inhibition with detergent; actives 0.43% (n = 200,000); P25779; purified cruzain, Z-FR-AMC fluorescence, 0.01% Triton; AID 1478; Potency, µM, without a hit: max response, negative = inhibition, hits mostly inhibitors;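 also: plate controls were neutral wells for no effect and buffer without enzyme for full effect; nearly all actives have a fitted effect of over 40% in size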
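Cysteine protease activity tested under reducing, mildly acidic conditions (100 mM sodium acetate pH 5.5, 5 mM DTT) plus 0.01% Triton X-100. Cruzain 1.5 nM; substrate Z-FR-AMC 2 uM; 15 min compound preincubation at room temperature.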
Giardia FBPA inh: inhibitors of Giardia lamblia fructose-1,6-bisphosphate aldolase; A8B2U2; purified Giardia FBPA; Potency, µM (series often up to 59.6 µM), without a hit: top-dose activity, negative = inhibition, usual class: inhibitors; actives 0.71% (n = 290,000); AID 2451; also: nearly all actives have a fitted effect of over 55% in size
Target sequence (A8B2U2 whole entry, looked up): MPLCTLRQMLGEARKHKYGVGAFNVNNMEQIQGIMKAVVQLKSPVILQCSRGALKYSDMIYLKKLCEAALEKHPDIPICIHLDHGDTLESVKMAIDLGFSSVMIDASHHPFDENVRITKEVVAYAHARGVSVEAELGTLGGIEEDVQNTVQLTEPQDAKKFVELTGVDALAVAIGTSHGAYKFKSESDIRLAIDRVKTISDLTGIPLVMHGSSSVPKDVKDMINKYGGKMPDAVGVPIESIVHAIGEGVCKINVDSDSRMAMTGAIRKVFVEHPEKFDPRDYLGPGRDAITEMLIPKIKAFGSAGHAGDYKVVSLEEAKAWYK
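Giardia FBPA (40 nM reagent) was preincubated 10 min at RT with compound (up to 57.5 uM final), then substrate plus GAPDH/TPI/NAD/arsenate coupling system with diaphorase/resazurin was added; resorufin fluorescence (525/598 nm) was read after 20 min.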
* marks the source's active call; other numbers are inactive results; ? = inconclusive; · = no result given; [ ] = dose if it differs, or a comment. Calls follow the shape of the dose curve; as a rule, active = well fitted curve in the direction sought with a large enough effect; inconclusive = small, poorly fitted or top-dose-only effect, or another doubt; inactive = no such curve, though single readings can be large; an effect the other way counts as inactive or inconclusive. Unless noted, % is scaled to controls: 0 for no effect and ±100 for the full control effect; potency is read from the fitted curve at half-maximal effect.

SMILES | Cruzain inh noDet | Cruzain inh Det | Giardia FBPA inh
O=c1cc(/N=C/c2coc3c(ccc4ccccc43)c2=O)[nH]c(=S)[nH]1 | 7.9µM* | -6% | 23%
CCc1ccccc1NC(=S)NN | · | · | 16µM*
CCCCCCCCCCCCCC[C@@H](O)[C@@H](O)[C@H](CO)NC(C)=O | · | · | 1%
NC1=NC(=O)/C(=C/c2ccc(Cl)cc2Cl)S1 | · | · | -2%
C/C(=N/NC(N)=S)c1ccccc1[N+](=O)[O-] | 13µM* | 16µM* | ?
Nc1ccc(-c2nc3c(Cl)c(N)ccc3[nH]2)cc1 | 32µM* | ? | -2%
O=C(Nc1ccc(Cl)c(Cl)c1)Nc1nnc(CSc2ccccc2)s1 | 10µM* | -1% | 2%
COc1ccc(-n2nc3c(c2NC(=O)C(=O)NCc2ccccc2)CSC3)cc1 | 7.9µM* | -1% | ·
CS(=O)(=O)O[C@H]1CN2CCC1CC2 | 2% | 2% | ·
C/C(CC(=O)N1CCN(C=O)CC1)=N\NC(=O)c1ccc(Cl)cc1 | · | · | -11%
CN1C[C@H](C(=O)N[C@@]2(C)O[C@@]3(O)[C@H]4CCCN4C(=O)[C@@H](Cc4ccccc4)N3C2=O)C=C2c3cccc4[nH]cc(c34)C[C@@H]21 | -12% | 2% | ·
CCCc1cc(=O)oc2c(CN3CCN(C)CC3)c(O)c(Cl)cc12 | ? | 32µM* | -7%
NC(N)=NC(N)=Nc1ccc(C(=O)O)cc1 | 4% | 2% | ·
COc1ccc2o/c(=N/NC(=S)Nc3ccccc3)c(C(N)=O)cc2c1 | 6.3µM* | -12% | 0%
CCc1ccc2occ(CC(=O)Nc3ccc(OC)c(Cl)c3)c2c1 | -9% | -7% | ·
O=S(=O)(NCc1ccccc1)c1ccc2[nH]c3c(c2c1)CCCCC3 | ? | -14% | ·
CCCCN(CC)C(=O)CCCn1c(=O)c2cccn2c2ccccc21 | -6% | -4% | ·
Cc1ccc(/C=C2\SC(=S)N(CCC(=O)Nc3cccnc3)C2=O)cc1 | · | · | 6%
COC(=O)c1sc(NC(=O)C2c3ccccc3Oc3ccccc32)c(C(=O)OC)c1C | 10µM* | -3% | -1%
Cc1nc2cc(NC(=O)N3CCN(c4ccccn4)CC3)ccc2o1 | 3% | 8% | 5%
C=CCN1CCc2nc(N)sc2CC1 | -8% | -24% | -12%
Cc1ccc2c(CC(=O)Nc3ccc(S(=O)(=O)N4CCCCC4)cc3)coc2c1 | 25µM* | -7% | ·
NC(=O)CSc1nnc(-c2cc(-c3cccs3)nc3ccccc23)o1 | -18% | -10% | 4%
O=C1CCCc2cc(S(=O)(=O)NCC3CCC(C(=O)Nc4ccc(Cl)cc4)CC3)ccc2N1 (stereo not given) | -12% | -5% | ·
CCN(CC)c1ccc2cc(-c3nc(-c4ccc(Cl)cc4Cl)cs3)c(=O)oc2c1 | 8% | 2% | ·
SMILES | Cruzain inh noDet | Cruzain inh Det | Giardia FBPA inh
CC1COC(=O)O1 (stereo not given) | · | · | 1%
O=S(=O)(c1ccc(Cl)cc1)c1nc(-c2ccccc2F)oc1NCc1ccccc1 | -10% | -2% | ·
O=c1c2ccccc2nnn1CSc1nc2ccccc2c(=O)n1Cc1ccco1 | 10µM* | -2% | 0%
O=[N+]([O-])c1ccc(Nc2ccccc2)cc1 | -11% | -10% | -14%
CCOP(=O)(OCC)C(C#N)=C1SCN(c2ccc(Cl)cc2)CS1 | 13µM* | -9% | ?
Cc1ccccc1-c1cc(C(=O)Nc2nc3c(s2)CCCC3)c2ccccc2n1 | ? | -5% | -2%
CCCC(=O)Nc1nc(C)c(-c2csc(Nc3ccccc3OC)n2)s1 | -23% | -2% | -5%
COc1ccc(-c2cnnc(N/N=C/C(C)=C/c3ccccc3)n2)cc1 | 10µM* | -4% | 11%
O=c1cnc2cncnc2n1Cc1ccccc1 | -7% | 0% | -8%
CCCN(CC1CC1)C(=O)CSc1nnc(-c2cc(-c3cccs3)nc3ccccc23)o1 | 16µM* | -4% | 5%
COc1cc(NC(=O)c2ccc(Cl)cc2Cl)ccc1-c1cc2ccccc2oc1=O | 20µM* | 1% | 5%
CN(C)S(=O)(=O)c1cc(NC(=O)[C@H](Cc2ccccc2)N2C(=O)c3ccccc3C2=O)ccc1Cl | 20µM* | -4% | -7%
Cc1ccc(NC(=O)NC(=O)COc2ccc(Cl)cc2Cl)c(C)c1 | 13µM* | 0% | 4%
CC1CCc2c(sc(NC(=S)NC(=O)c3ccccc3)c2C#N)C1 (stereo not given) | · | · | 0%
COC(=O)[C@@H](N)Cc1ccc(O)cc1 | 9% | 0% | 0%
C=C(Cl)CCl | 4% | -2% | ·
CCOC(=O)N/N=C1\CC(C)CC(C)(C)C1 (stereo not given) | 11% | 1% | 0%
O=C(NCc1ccco1)c1ccc2c(=O)n(CCC3=CCCCC3)c(=O)[nH]c2c1 | 16µM* | 0% | 9%
CC1Cc2nc(SCC(=O)Nc3ccc4c(c3)OCO4)n(Cc3ccccc3)c(=O)c2S1 (stereo not given) | 32µM* | -2% | -3%
COC(=O)c1ccc(-n2nnc(-c3nc(-c4ccc5c(c4)OCO5)no3)c2C)cc1 | -1% | 1% | ·
COc1cnc(-c2ccccn2)nc1Sc1ccccc1Cl | 9% | 0% | -16%
O=C(CCN1C(=O)/C(=C\c2cccs2)SC1=S)Nc1nccs1 | -2% | -6% | 4%
Brc1ccc2nc(N3CCN(c4ccccc4)CC3)sc2c1 | · | · | 2%
CO[C@H]1COC(=O)[C@H](C)NC(=O)C/C=C\[C@@H](C)[C@@H](NS(=O)(=O)c2ccc(C)cc2)COC(=O)C/C=C\[C@@H]1C | · | · | 1%[12.9 µM]
Cc1ccc(Nc2nc(-c3sc(NC(=O)c4cccc(Cl)c4)nc3C)cs2)cc1 | 4µM* | 6% | 0%
SMILES | Cruzain inh noDet | Cruzain inh Det | Giardia FBPA inh
C/C(=N/Nc1nc(-c2ccc(Cl)cc2)cs1)c1cccs1 | 4µM* | ? | 1%
Cn1ccnc1SCC(=O)c1cc2ccccc2o1 | 25µM* | -13% | -19%
Cc1cc(C(=O)Nc2ccc(Nc3ccccc3)cc2)ccc1[N+](=O)[O-] | · | · | -16%
S=C(NCc1ccc2[nH]c3c(c2c1)CCCC3)Nc1ccccc1 | 32µM* | -10% | -19%
COc1ccc(-c2nc(CCNC(=O)c3ccccc3)cs2)cc1OC | 1% | -7% | ·
N=C1/C(=C\c2coc3ccccc3c2=O)C(=O)N=C2SC(c3ccncc3)=NN12 | · | · | 1%
CCOC(=O)N1CCN(C(=O)CCCn2c(=S)[nH]c3ccccc3c2=O)CC1 | -13% | 1% | -20%
CC(=O)OCC1OC(Oc2cc(OC(C)=O)c3c(=O)cc(-c4ccc(OC(C)=O)c(OC(C)=O)c4)oc3c2)C(OC(C)=O)C(OC(C)=O)C1OC(C)=O (stereo not given) | ? | 1% | -6%
COc1cccc(NC(=S)Nc2ccc(F)cc2)c1 | · | · | -16%
Cc1nnc(NC(=O)Nc2cccc(Cl)c2)s1 | 0% | 1% | 7%
CCc1ccc(NC(=O)c2ccc3c(c2)N(Cc2ccc(C)cc2)CCS3)cc1 | 16µM* | -5% | ·
Cc1ccc(C(=O)CSc2nnc(-c3cccs3)n2C)o1 | -9% | 4% | -6%
Cc1ccccc1C(=O)NC(=S)Nc1sc2c(c1C#N)CCC(C)C2 (stereo not given) | 16µM* | 2% | -11%
COc1ccc2c(c1)-c1nc(/N=C/c3ccccc3O)sc1CC2 | -8% | -5% | ?
